# Results taken from the supplement of paper PMC6555819.
# Assays:
# Experiment in all cases: PBM binding z-score (relative to random genomic background probes); higher = stronger binding; sequences stand for … in GC…GCGATTGACAGCGTAGAATGAAGG
# [1] = system: FXR:RXRa (NR concentration 270 nM, RXRa partner concentration 90 nM)
# Outline: (§1)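 Ligand-free nuclear receptor dimers were applied to custom Agilent 4×180K protein-binding microarrays whose double-stranded probes carried direct-repeat seeds, single-nucleotide variants, half-site ablations and random human genomic background sequences in 34-nt variable regions. Incubation lasted 1 h. Binding z-scores were computed against the random background probes from regression-normalized fluorescence.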
# [2] = system: LXRa:RXRa (NR concentration 270 nM, RXRa partner concentration 90 nM)
# Outline: as §1
# [3] = system: LXRa homodimer (NR concentration 270 nM)
# Outline: as §1
# [4] = system: LXRb:RXRa (NR concentration 270 nM, RXRa partner concentration 90 nM)
# Outline: as §1
# [5] = system: LXRb homodimer (NR concentration 270 nM)
# Outline: as §1
# [6] = system: PPARa:RXRa (NR concentration 270 nM, RXRa partner concentration 90 nM)
# Outline: as §1
# [7] = system: PPARg:RXRa (NR concentration 180 nM, RXRa partner concentration 90 nM)
# Outline: as §1
# [8] = system: PPARg:RXRa 270nM:90nM, anti-RXR (NR concentration 270 nM, RXRa partner concentration 90 nM)
# Outline: as §1
# [9] = system: PPARg:RXRa 30nM:10nM, anti-RXR (NR concentration 30 nM, RXRa partner concentration 10 nM)
# Outline: as §1
# [10] = system: PPARg:RXRa 90nM:30nM, anti-RXR (NR concentration 90 nM, RXRa partner concentration 30 nM)
# Outline: as §1
# [11] = system: PPARg:RXRa DBDmut IVT, anti-RXR (DBD mutation: RXRa K156A/R161A, NR concentration 270 nM, RXRa partner concentration 90 nM)
# Outline: as §1
# [12] = system: PPARg:RXRa IVT, anti-PPARg (NR concentration 270 nM, RXRa partner concentration 90 nM)
# Outline: as §1
# [13] = system: PPARg DBDmut:RXRa IVT, anti-PPARg (DBD mutation: PPARg1 K132A/R137A, NR concentration 270 nM, RXRa partner concentration 90 nM)
# Outline: as §1
# [14] = system: PPARg DBDmut IVT, anti-PPARg (DBD mutation: PPARg1 K132A/R137A, NR concentration 270 nM)
# Outline: as §1
# [15] = system: PPARg homodimer (NR concentration 180 nM)
# Outline: as §1
# [16] = system: PXR:RXRa (NR concentration 270 nM, RXRa partner concentration 90 nM)
# Outline: as §1
# [17] = system: PXR homodimer (NR concentration 270 nM)
# Outline: as §1
# [18] = system: RARa:RXR (NR concentration 270 nM, RXRa partner concentration 90 nM)
# Outline: as §1
# [19] = system: RARa homodimer (NR concentration 270 nM)
# Outline: as §1
# [20] = system: RARb:RXRa (NR concentration 270 nM, RXRa partner concentration 90 nM)
# Outline: as §1
sequence,measurement,setting,value
TGTCAAAGTCCAAAGGTAACGTAAGTATCCACAC,PBM binding z-score,[1],-0.0292
same,PBM binding z-score,[2],0.605
same,PBM binding z-score,[3],-0.413
same,PBM binding z-score,[4],0.55
same,PBM binding z-score,[5],-0.353
same,PBM binding z-score,[6],1.61
same,PBM binding z-score,[7],2.27
same,PBM binding z-score,[8],2.93
same,PBM binding z-score,[9],1.07
same,PBM binding z-score,[10],2.43
same,PBM binding z-score,[11],-0.118
same,PBM binding z-score,[12],1.79
same,PBM binding z-score,[13],0.417
same,PBM binding z-score,[14],1.16
same,PBM binding z-score,[15],0.272
same,PBM binding z-score,[16],0.511
same,PBM binding z-score,[17],-0.0654
same,PBM binding z-score,[18],0.938
same,PBM binding z-score,[19],0.285
same,PBM binding z-score,[20],1.93
CAAACTAGGTCACCGGAGGGTCAAAGTCCGCATG,PBM binding z-score,[1],5.69
same,PBM binding z-score,[2],5.1
same,PBM binding z-score,[3],1.95
same,PBM binding z-score,[4],4.16
same,PBM binding z-score,[5],0.645
same,PBM binding z-score,[6],5.86
same,PBM binding z-score,[7],8.8
same,PBM binding z-score,[8],7.65
same,PBM binding z-score,[9],4.96
same,PBM binding z-score,[10],7.5
same,PBM binding z-score,[11],8.31
same,PBM binding z-score,[12],8.77
same,PBM binding z-score,[13],2.75
same,PBM binding z-score,[14],0.546
same,PBM binding z-score,[15],4.78
same,PBM binding z-score,[16],5.16
same,PBM binding z-score,[17],0.605
same,PBM binding z-score,[18],6.42
same,PBM binding z-score,[19],1.73
same,PBM binding z-score,[20],4.89
CGTACTAGGTCATCCAGGACAGTGAATACATTGA,PBM binding z-score,[1],4.17
same,PBM binding z-score,[2],2.58
same,PBM binding z-score,[3],0.958
same,PBM binding z-score,[4],2.46
same,PBM binding z-score,[5],0.292
same,PBM binding z-score,[6],4.53
same,PBM binding z-score,[7],6.87
same,PBM binding z-score,[8],5.33
same,PBM binding z-score,[9],3.15
same,PBM binding z-score,[10],5.25
same,PBM binding z-score,[11],7.23
same,PBM binding z-score,[12],7.74
same,PBM binding z-score,[13],1.93
same,PBM binding z-score,[14],1.33
same,PBM binding z-score,[15],2.23
same,PBM binding z-score,[16],1.87
same,PBM binding z-score,[17],0.94
same,PBM binding z-score,[18],2.45
same,PBM binding z-score,[19],0.55
same,PBM binding z-score,[20],3.8
CGTCCAAGGTCAGAGAGGTCAGTGCATGCCGAGT,PBM binding z-score,[1],5.87
same,PBM binding z-score,[2],4.93
same,PBM binding z-score,[3],3.33
same,PBM binding z-score,[4],4.41
same,PBM binding z-score,[5],0.554
same,PBM binding z-score,[6],4.76
same,PBM binding z-score,[7],3.48
same,PBM binding z-score,[8],4.37
same,PBM binding z-score,[9],0.807
same,PBM binding z-score,[10],2.76
same,PBM binding z-score,[11],3.03
same,PBM binding z-score,[12],3.39
same,PBM binding z-score,[13],-0.458
same,PBM binding z-score,[14],-1.04
same,PBM binding z-score,[15],4.89
same,PBM binding z-score,[16],5.91
same,PBM binding z-score,[17],11.5
same,PBM binding z-score,[18],5.08
same,PBM binding z-score,[19],1.45
same,PBM binding z-score,[20],5.17
ACTCGGAGGACAAAGGTCGGAGCTACGCCAGTGA,PBM binding z-score,[1],0.927
same,PBM binding z-score,[2],1.18
same,PBM binding z-score,[3],-0.439
same,PBM binding z-score,[4],0.689
same,PBM binding z-score,[5],-0.291
same,PBM binding z-score,[6],2.9
same,PBM binding z-score,[7],4.62
same,PBM binding z-score,[8],5.7
same,PBM binding z-score,[9],3.54
same,PBM binding z-score,[10],5.62
same,PBM binding z-score,[11],-0.0622
same,PBM binding z-score,[12],1.75
same,PBM binding z-score,[13],-0.143
same,PBM binding z-score,[14],-0.29
same,PBM binding z-score,[15],0.786
same,PBM binding z-score,[16],1.29
same,PBM binding z-score,[17],-0.332
same,PBM binding z-score,[18],1.84
same,PBM binding z-score,[19],-0.447
same,PBM binding z-score,[20],2.34
GCGACTCGGGCATCAGCAGGTTACCATAACTTAA,PBM binding z-score,[1],-0.428
same,PBM binding z-score,[2],-0.386
same,PBM binding z-score,[3],-0.511
same,PBM binding z-score,[4],-0.334
same,PBM binding z-score,[5],-1.48
same,PBM binding z-score,[6],0.263
same,PBM binding z-score,[7],0.266
same,PBM binding z-score,[8],-0.256
same,PBM binding z-score,[9],-0.629
same,PBM binding z-score,[10],-0.12
same,PBM binding z-score,[11],0.301
same,PBM binding z-score,[12],-0.204
same,PBM binding z-score,[13],-0.845
same,PBM binding z-score,[14],-1.46
same,PBM binding z-score,[15],-0.774
same,PBM binding z-score,[16],-0.236
same,PBM binding z-score,[17],-0.725
same,PBM binding z-score,[18],0.133
same,PBM binding z-score,[19],-0.931
same,PBM binding z-score,[20],0.242
CGTCCATGGTCAAAGGTCAGTGAAGAGATGACGG,PBM binding z-score,[1],3.85
same,PBM binding z-score,[2],3.63
same,PBM binding z-score,[3],0.607
same,PBM binding z-score,[4],3.29
same,PBM binding z-score,[5],0.097
same,PBM binding z-score,[6],4.92
same,PBM binding z-score,[7],7.27
same,PBM binding z-score,[8],7.01
same,PBM binding z-score,[9],5.64
same,PBM binding z-score,[10],7.4
same,PBM binding z-score,[11],0.409
same,PBM binding z-score,[12],3.55
same,PBM binding z-score,[13],0.423
same,PBM binding z-score,[14],0.425
same,PBM binding z-score,[15],6.15
same,PBM binding z-score,[16],4.15
same,PBM binding z-score,[17],0.407
same,PBM binding z-score,[18],5.38
same,PBM binding z-score,[19],0.504
same,PBM binding z-score,[20],4.41
ACTATTAGTTGACTTAGGGCCACCGATACGACGC,PBM binding z-score,[1],0.803
same,PBM binding z-score,[2],0.394
same,PBM binding z-score,[3],0.324
same,PBM binding z-score,[4],0.152
same,PBM binding z-score,[5],0.713
same,PBM binding z-score,[6],0.121
same,PBM binding z-score,[7],1.07
same,PBM binding z-score,[8],0.422
same,PBM binding z-score,[9],0.18
same,PBM binding z-score,[10],0.363
same,PBM binding z-score,[11],0.373
same,PBM binding z-score,[12],0.728
same,PBM binding z-score,[13],1.68
same,PBM binding z-score,[14],1.42
same,PBM binding z-score,[15],0.408
same,PBM binding z-score,[16],0.124
same,PBM binding z-score,[17],0.0401
same,PBM binding z-score,[18],0.753
same,PBM binding z-score,[19],0.459
same,PBM binding z-score,[20],0.755
CGAACTGGGTCAAGGACAGTGAATCTCCGCACGC,PBM binding z-score,[1],2.51
same,PBM binding z-score,[2],1.36
same,PBM binding z-score,[3],-0.258
same,PBM binding z-score,[4],1.24
same,PBM binding z-score,[5],-0.484
same,PBM binding z-score,[6],4.39
same,PBM binding z-score,[7],6.95
same,PBM binding z-score,[8],6.03
same,PBM binding z-score,[9],2.89
same,PBM binding z-score,[10],5.37
same,PBM binding z-score,[11],7.45
same,PBM binding z-score,[12],7.82
same,PBM binding z-score,[13],5.86
same,PBM binding z-score,[14],3.4
same,PBM binding z-score,[15],1.92
same,PBM binding z-score,[16],1.28
same,PBM binding z-score,[17],-0.104
same,PBM binding z-score,[18],1.94
same,PBM binding z-score,[19],0.123
same,PBM binding z-score,[20],3.39
